In the library only some 19% were active in any assay of this set; here they are far more common.
HT1080-NT tox = kills 2HG-producing HT-1080-NT fibrosarcoma cells | HT-1080-NT fibrosarcoma viability, CellTiter-Glo ATP luminescence, 48 h | Potency, µM (highest dose often 46.1 µM), inactives show at the top dose activity, negative = less viability, actives largely listed as cytotoxic | 360,000 compounds, 1.6% hits;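 also: NT is the 2HG producing partner of a matched IDH1 knockdown line; potency is read from the fitted curve at half-maximal effect; 0% = DMSO-treated cells and -100% = media-only wells without cells; nearly all actives have a fitted effect of over 55% in size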
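Toxicity toward the 2HG-producing NT line was scored as %Activity, normalised to DMSO and no-cell wells, from CellTiter-Glo luminescence after 48 hours' treatment.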
DT40 TDP1 CPT = growth inhibition of DT40 Tdp1-/-;hTDP1 cells with camptothecin (screen for TDP1 inhibitors); chicken DT40 Tdp1-/-;hTDP1 cells + 20 nM CPT, ATP luminescence, 48 h; Potency, µM (titrated, usually from 46.2 µM), inactives show at the top dose activity change, negative = growth inhibition, hits mostly inhibitors; 420,000 compounds, 12% hits; AID 686979; also: potency is read from the fitted curve at half-maximal effect; nearly all actives have a fitted effect of over 55% in size
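Cell growth measured by CellTiter-Glo luminescence after a minimum 48 h, 37 C compound exposure with 20 nM CPT in Tdp1-knockout DT40 cells stably expressing hTDP1, seeded 400/well; qHTS titration format.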
IL1B secr inh = inhibitors of inflammasome signaling (IL-1 beta secretion); THP-1 LPS/ATP IL-1B secretion, AlphaLISA, 16 h; hits give low values; activity change, % at 57.5 µM; 360,000 compounds, 4.7% hits; in the data active = activity change below about -50%; inconclusive = mostly about -30% to -49%
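THP-1 cells pretreated 1 hr with compounds (up to 57.5 uM final), then stimulated with LPS (250 ng/mL final) plus ATP (1.25 mM final); secreted IL-1B measured by AlphaLISA after 16 hr, decreased signal indicating inhibition.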
HT1080 IDH1KD tx = HT-1080 IDH1 knockdown cell toxicity (counter line); 360,000 compounds, 2% hits; HT-1080 IDH1 knockdown viability, ATP luminescence, 48 h; Potency, µM (doses to about 46.1 µM), for the others: at the top dose activity, negative = toxicity, usual class: cytotoxic;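 also: potency is read from the fitted curve at half-maximal effect; 0% = DMSO wells and -100% = cell-free medium wells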
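In this qHTS, HT-1080 cells depleted of IDH1 are exposed for 48 h at 37 °C to compound titrations. Toxicity is scored from CellTiter-Glo luminescence, with DMSO as full viability and medium alone as none.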
TDP1 cell noCPT = qHTS for Inhibitors of human tyrosyl-DNA phosphodiesterase 1 (TDP1): qHTS in cells in absence of CPT. 420,000 compounds, 15% hits. DT40 Tdp1-/- hTDP1 cells, no CPT, ATP luminescence, 48 h. AID 686978, 2013. Potency, µM (top dose mostly 46.2 µM), without a hit: at the highest dose activity change, negative = growth inhibition, hits mostly inhibitors; also: potency is read from the fitted curve at half-maximal effect; nearly all actives have a fitted effect of over 55% in size
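Growth kinetics read by CellTiter-Glo luminescence after ≥48 hr at 37 °C. Cells: DT40 Tdp1-/- stably carrying human TDP1, 400 per well, compound exposure in the absence of CPT (DMSO vehicle).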
An asterisk follows results filed as active. Unless noted, calls follow the shape of the dose curve; as a rule, active = well fitted curve in the direction sought with a large enough effect; inconclusive = small, poorly fitted or top-dose-only effect, or another doubt; inactive = no such curve, though single readings can be large; an effect the other way counts as inactive or inconclusive. Unless noted, % is scaled to controls: 0 for no effect and ±100 for the full control effect.

Screening COc1ccc(-n2ncc3c(NCCN4CCOCC4)ncnc32)cc1 returned HT1080-NT tox 9%, DT40 TDP1 CPT -6%, IL1B secr inh 7, HT1080 IDH1KD tx 9% and TDP1 cell noCPT -3%.
`Cc1[nH]c2ccccc2c1C(c1c[nH]c2ccccc12)c1c(C)[nH]c2ccccc12` gave DT40 TDP1 CPT inconclusive and TDP1 cell noCPT 16µM*.
For CCN(CC)S(=O)(=O)c1cccc(-c2nnc(SCC(=O)c3cc(C)n(C)c3C)o2)c1 the results were HT1080-NT tox 15%, DT40 TDP1 CPT 21µM*, IL1B secr inh -25, HT1080 IDH1KD tx 11% and TDP1 cell noCPT 21µM*.
COc1ccc(CN2CCC(N3CC(C)OC(C)C3)CC2)c(OC)c1OC (stereo not given) was read as HT1080-NT tox -1%, DT40 TDP1 CPT -11%, IL1B secr inh 4, HT1080 IDH1KD tx -6% and TDP1 cell noCPT 13%.
`Cn1c(=O)c2cc(S(=O)(=O)Nc3cc(C(=O)O)cc(C(=O)O)c3)ccc2n(C)c1=O` gave HT1080-NT tox 7%, DT40 TDP1 CPT -4%, IL1B secr inh 0, HT1080 IDH1KD tx 5% and TDP1 cell noCPT -2%.
For COc1ccc(-n2cnc(N)c2C(=O)c2cccc([N+](=O)[O-])c2)cc1 the results were HT1080-NT tox inconclusive, DT40 TDP1 CPT 16µM*, IL1B secr inh -3, HT1080 IDH1KD tx inconclusive and TDP1 cell noCPT inconclusive.
For CCC1(CC)SC(N)=NC1=O the results were HT1080-NT tox 9%, DT40 TDP1 CPT -5%, IL1B secr inh 3, HT1080 IDH1KD tx 5% and TDP1 cell noCPT -7%.
For CCOC(=O)N1CCc2c(sc3c2c(=O)n(Cc2ccccc2)c(=O)n3Cc2cccc(Cl)c2)C1 the results were DT40 TDP1 CPT 10µM* and TDP1 cell noCPT 21µM*.
Screening COc1cc(C)ccc1OCc1cc(C(=O)N2CCN(C)C[C@@H]2c2ccccc2)no1 returned HT1080-NT tox -6%, DT40 TDP1 CPT inconclusive, IL1B secr inh 0, HT1080 IDH1KD tx -1% and TDP1 cell noCPT -27%.
CCc1ccc(CN2CCN(C(=O)c3cccc(OC)c3OC)CC2)cc1 was read as HT1080-NT tox -12%, DT40 TDP1 CPT inconclusive, IL1B secr inh inconclusive, HT1080 IDH1KD tx 14µM* and TDP1 cell noCPT inconclusive.
Screening Clc1cccc(Cc2c(-c3ccccc3)nc3ccc(Br)cn23)c1 returned HT1080-NT tox -27%, DT40 TDP1 CPT inconclusive, IL1B secr inh 0, HT1080 IDH1KD tx -27% and TDP1 cell noCPT inconclusive.
`COc1cc2nc(N(C)C)nc(NC3CCN(C)CC3)c2cc1OC` gave HT1080-NT tox inconclusive, DT40 TDP1 CPT 4.5µM*, HT1080 IDH1KD tx inconclusive and TDP1 cell noCPT 4µM*.
Screening COc1ccc(C(=O)NC(=S)NC(C)(C)C)cc1Br returned HT1080-NT tox 4%, DT40 TDP1 CPT inconclusive, IL1B secr inh -27, HT1080 IDH1KD tx -5% and TDP1 cell noCPT 23µM*.
For CCN(CC)S(=O)(=O)c1ccc(NC2c3ccccc3C(=O)N2Cc2ccc3c(c2)OCO3)cc1 (stereo not given) the results were HT1080-NT tox -18%, DT40 TDP1 CPT 16µM*, IL1B secr inh -16, HT1080 IDH1KD tx -19% and TDP1 cell noCPT inconclusive.
Screening CC(=O)OC1CC(OC(C)=O)[C@]2(C)C(CC(=O)[C@]3(C)C2CC[C@@]2(C)C(C(=O)O)OC(=O)C4OC423)C1(C)C (stereo not given in full) returned DT40 TDP1 CPT 6% and TDP1 cell noCPT 3%.
Cc1ccc(-c2nc(NC(=O)CSc3cc(C)c4ccccc4n3)ns2)cc1 was read as HT1080-NT tox 3%, DT40 TDP1 CPT 13µM*, IL1B secr inh 51, HT1080 IDH1KD tx 14% and TDP1 cell noCPT 16µM*.
